This note sets out measurements from PubChem BioAssay (NCATS).

A number with no mark means an inactive call. Inconclusive results are not listed. Activity calls are given as the source filed them. Unless noted, calls follow the shape of the full dose curve.

Experiment [1] can be described thus: qHTS for Inhibitors of the Functional Ribonucleoprotein Complex (vRNP) of Lassa (LASV) Arenavirus: Viability assay - alamar blue signal for LASV Primary Screen (AID 1347083; calls by dose curve; tested in HEK293 reporter line; also: potency is read from the fitted curve at half-maximal effect; nearly all actives have a fitted effect of over 80% in size).
For experiment [2], the target named is Nucleoprotein (Lymphocytic choriomeningitis virus (strain Armstrong)) (UniProt P09992). The experiment in a line: qHTS for Inhibitors of the Functional Ribonucleoprotein Complex (vRNP) of Lymphocytic Choriomeningitis Arenaviruses (LCMV): LCMV Primary Screen - GLuc reporter signal (AID 1347086). Also: nearly all actives have a fitted effect of over 70% in size. Also: potency is read from the fitted curve at half-maximal effect. As to activity change, negative = inhibition: % is scaled to controls: 0 for no effect and ±100 for the full control effect.
In experiment [3] the test system is CRL-7250. The experiment in a line: qHTS assay to identify novel small-molecules to repurpose for Merkel cell carcinoma treatment (AID 1296009; active = well fitted curve in the direction sought with a large enough effect; an effect the other way counts as inactive or inconclusive; also: nearly all actives have a fitted effect of over 60% in size). The conditions noted are these: MCC and control cell lines, CellTiter-Glo viability, 72 h; series mostly up to 92 µM. The method, boiled down: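 Dose-response viability screen; 72 hr exposure at 37 degree celsius; CellTiter-Glo added, 10 min room temperature, luminescence read; RLUs scaled between no-cell and DMSO wells.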

Experiment [4] is described as follows: Cytotoxicity counterscreen for inhibitors of SARS-CoV-2 cell entry (AID 1645845). Also: nearly all actives have a fitted effect of over 50% in size. The method, boiled down: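 Counterscreen run in the same HEK293-ACE2 line as the pseudotyped-particle entry assay, without particles. Viability after 48 h at 37 C was read as ATP luminescence, scaled between cell-containing and cell-free wells.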
A short description of experiment [5]: Primary qHTS to identify inhibitors of SARS-CoV-2 cell entry (AID 1645846). Also: nearly all actives have a fitted effect of over 45% in size. The conditions noted are these: activity change, negative = inhibition: at 57.1 µM (top of the series) unless noted. The method, boiled down: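 Entry measured by luciferase signal 48 h after adding SARS-CoV-2-S pseudotyped MLV particles to HEK293-ACE2 cells preincubated 1 h with compounds. Normalisation: bald particles and spike particles.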

Experiment [6] can be described thus: Primary qHTS for Huh7 cytotoxicity: counterscreen for inhibitors of MERS-S pseudotyped particle cell entry (AID 1479147). The settings on record: outcome: dose series up to 57.1 µM unless noted.
Experiment [7] can be described thus: Primary qHTS for inhibitors of MERS-S pseudo-typed particle cell entry (AID 1479149). Also: nearly all actives have a fitted effect of over 60% in size. As to activity change, negative = inhibition: % is scaled to controls: 0 for no effect and ±100 for the full control effect.
The nature of experiment [8]: Primary qHTS for Vero E6 cytotoxicity: counterscreen for inhibitors of SARS-S pseudo-typed particle cell entry (AID 1479150). The settings on record: outcome: dose series up to 57.1 µM unless noted.
Experiment [9] can be described thus: Confirmatory qHTS for VERO E6 Cytotoxicity Assay: Counterscreen for SARS-CoV-2 CPE Assay (AID 1508605). Also: % is scaled to controls: 0 for no effect and ±100 for the full control effect; nearly all actives have a fitted effect of over 60% in size.
Experiment [10] can be described thus: Confirmatory qHTS for activators (rescue) of SARS-CoV-2 Cytopathic Effect (CPE) (AID 1508606). Also: potency is read from the fitted curve at half-maximal effect; nearly all actives have a fitted effect of over 70% in size.
Experiment [11] in a line: Primary qHTS for inhibitors of SARS-S pseudo-typed particle cell entry (AID 1479145). Also: % is scaled to controls: 0 for no effect and ±100 for the full control effect; nearly all actives have a fitted effect of over 45% in size.
A short description of experiment [12]: qHTS for inhibitors of Rabies Virus screened against the NCATS CANVASS Library (AID 1347402). Also: 0% is about no effect.
For experiment [13], the target named is Alpha-galactosidase (Coffea arabica) (UniProt Q42656). Kind of experiment: Counterscreen for Glucocerebrosidase Inhibitors: qHTS Assay for Coffee Bean alpha-Galactosidase at pH 4.5 (AID 957; active = well fitted curve in the direction sought with a large enough effect; an effect the other way counts as inactive or inconclusive;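 also: plate controls were enzyme alone for no effect and no enzyme for full effect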). The method, boiled down:
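Enzyme is added first (2 nM final), then compounds titrated from 0.7 nM to 77 uM, then 80 uM 4-methylumbelliferyl alpha-D-galactopyranoside; after 20 min at room temperature a pH 10 NaOH/glycine stop precedes fluorescence reading at 365/440 nm.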

Experiment [14] has the same target. Kind of experiment: Counterscreen for Glucocerebrosidase Inhibitors: qHTS Assay for Coffee Bean alpha-Galactosidase at pH 5.9 (AID 998; active = well fitted curve in the direction sought with a large enough effect; an effect the other way counts as inactive or inconclusive;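 also: plate controls were uninhibited enzyme for no effect and no-enzyme basal signal for full effect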). An outline of the steps: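 Enzyme 2 nM + cpd (0.7 nM–77 uM titration) + 4-MU-alpha-Gal 80 uM, pH 5.9 citrate/Tween-20, RT 20 min, NaOH/glycine stop pH 10, fluor 365/440. Normalized to no-enzyme and full-activity controls; Hill-fit AC50.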

Experiment [15] can be described thus: Validation screen for inhibitors of Lassa infection (AID 463096). Also: % is scaled to controls: 0 for no effect and ±100 for the full control effect.
Experiment [16] can be described thus: Inducers of the Endoplasmic Reticulum Stress Response (ERSR) in human glioma: Validation (AID 504836; active = well fitted curve in the direction sought with a large enough effect; an effect the other way counts as inactive or inconclusive; also: 0% is about no effect). An outline of the steps: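 Stably transfected U87-MG glioma cells carrying a GRP78-based luciferase sensor; 16 h compound incubation. Luminescence end-point read 10 min after Bright-Glo addition at room temperature.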
The nature of experiment [17]: P-glycoprotein substrates identified in KB-8-5-11 adenocarcinoma cell line, qHTS therapeutic library screen (AID 1346987; active = well fitted curve in the direction sought with a large enough effect; an effect the other way counts as inactive or inconclusive; also: nearly all actives have a fitted effect of over 65% in size; also: potency is read from the fitted curve at half-maximal effect). An outline of the steps:
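Luminescence from CellTiter-Glo, read 5 min after addition, quantified survival of KB-8-5-11 (P-gp-overexpressing) cells exposed to compounds for 72 h. AC50 was derived from concentration-response curves.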

Experiment [18] in a line: Primary redox qHTS assay for identification of artifact compounds. (AID 1845223; active = well fitted curve in the direction sought with a large enough effect; an effect the other way counts as inactive or inconclusive;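 also: 0% = DMSO and 100% = reference compound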). The method, boiled down:
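Redox-cycling detection via DTT (250 uM final) oxidation coupled to Amplex Red (25 uM)/HRP (250 mU/mL) in HBSS. 15 min preincubation plus 30 min after DTT, room temperature. Ex/Em 525/598 nm; 4-parameter Hill fit against DMSO and 10 uM DA3003.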

The subject of experiment [19] is Zika virus NS2B-NS3 protease (unlinked complex). The experiment in a line: Primary screen GU Rhodamine qHTS for Zika virus inhibitors: Unlinked NS2B-NS3 protease assay (AID 1347159; active = well fitted curve in the direction sought with a large enough effect; an effect the other way counts as inactive or inconclusive; also: % is scaled to controls: 0 for no effect and ±100 for the full control effect; nearly all actives have a fitted effect of over 60% in size). An outline of the steps:
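Buffer 10 mM Tris-HCl pH 8.0, 0.01% Tween 20. Unlinked protease 25 nM; compound preincubation 15 min, RT, protected from light. Substrate Rhod110, 1.5 microM; ~15% conversion in 15 min.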

Experiment [20] in a line: VSVG counterscreen qHTS to identify inhibitors of SARS-CoV-2 cell entry (AID 1645847). Also: % is scaled to controls: 0 for no effect and ±100 for the full control effect; nearly all actives have a fitted effect of over 65% in size. An outline of the steps: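 Luminescence read after 48 h infection at 37 C with VSV-G-pseudotyped MLV particles, following 1 h compound exposure of Expi293F cells stably expressing human ACE2; scaled between bald particle and VSV-G particle wells.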
In experiment [21] the target is Nuclear receptor subfamily 1 group I member 3 (Homo sapiens) (UniProt Q14994). The experiment in a line: Primary qHTS for antagonist of constitutive androstane receptor (CAR) against the NCATS DSHEA and TCM libraries (AID 1794836; active = well fitted curve in the direction sought with a large enough effect; an effect the other way counts as inactive or inconclusive;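 also: HepG2 cells stably expressing hCAR with CYP2B6 luciferase reporter stimulated by CITCO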). An outline of the steps:
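HepG2-CYP2B6-hCAR cells, attached 5 h, given compounds plus CITCO agonist […], incubated 24 h at 37 C. Luciferase luminescence read, multiplexed with CellTiter-Fluor viability (Ex/Em 405/540 nm).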

Experiment [22] has as its system SKOV3. The experiment in a line: Primary qHTS to identify gynecologic anti-cancer compounds using libraries of approved drugs and bioactive compounds (AID 1345084; active = well fitted curve in the direction sought with a large enough effect; an effect the other way counts as inactive or inconclusive; also: % is scaled to controls: 0 for no effect and ±100 for the full control effect; nearly all actives have a fitted effect of over 55% in size). The conditions noted are these: Gynecologic cancer cell panel viability, ATPlite luminescence, 48 h; series mostly up to 57.5 µM. The method, boiled down: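 Luminescence from the ATPlite ATP-monitoring reagent indicates viable cell number; lower signal means cytotoxicity. Cells received compound 16 h after seeding and were exposed for 48 h across five concentrations.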

A short description of experiment [23]: qHTS Assay for Identifying Gametocytocidal Compounds (AID 743244; active = well fitted curve in the direction sought with a large enough effect; an effect the other way counts as inactive or inconclusive;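 also: % is scaled to controls: 0 for no effect and ±100 for the full control effect; actives lower the fluorescent signal which means gametocytes are killed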). The conditions noted are these: P. falciparum 3D7 stage III-V gametocytes, alamarBlue, 72 h; max response: stronger effect = lower value. The method, boiled down:
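Compounds are pinned into medium, gametocytes (stage III–V, 3D7, 20,000 cells/well) added, and plates held 72 h at 37 °C in 5% CO2. AlamarBlue follows for 24 h before fluorescence reading.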

Experiment [24] in a line: qHTS for Inhibitors of the Functional Ribonucleoprotein Complex (vRNP) of Lassa (LASV) Arenavirus: LASV Primary Screen - GLuc reporter signal (AID 1347082; calls by dose curve; tested in HEK293 reporter line).
Experiment [25] has as its system astro. Kind of experiment: Drug repurposing screens with cells derived from glioblastoma tumor samples (AID 1345199; active = well fitted curve in the direction sought with a large enough effect; an effect the other way counts as inactive or inconclusive; also: potency is read from the fitted curve at half-maximal effect; nearly all actives have a fitted effect of over 40% in size). The conditions noted are these: viability, ATP luminescence, 48 h; series mostly up to 45.9 µM. The method, boiled down: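 Primary testing used CD133+ neurospheres from four GBM patients, seven concentrations, 48 h exposure and ATP-based viability; confirmation added three slower-growing patient lines.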

Alpha-galactosidase (Coffea arabica), sequence (Q42656 whole entry, looked up): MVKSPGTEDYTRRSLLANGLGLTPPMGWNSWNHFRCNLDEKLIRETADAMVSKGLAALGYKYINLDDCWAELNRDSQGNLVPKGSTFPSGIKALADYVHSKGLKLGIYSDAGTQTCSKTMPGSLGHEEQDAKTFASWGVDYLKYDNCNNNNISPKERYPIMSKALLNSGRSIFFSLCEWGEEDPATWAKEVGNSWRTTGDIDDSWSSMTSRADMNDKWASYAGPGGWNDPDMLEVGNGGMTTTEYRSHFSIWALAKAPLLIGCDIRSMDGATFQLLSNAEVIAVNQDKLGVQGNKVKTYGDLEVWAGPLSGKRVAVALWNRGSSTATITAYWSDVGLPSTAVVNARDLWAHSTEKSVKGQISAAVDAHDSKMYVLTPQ
Nuclear receptor subfamily 1 group I member 3 (Homo sapiens), sequence (Q14994 whole entry, looked up): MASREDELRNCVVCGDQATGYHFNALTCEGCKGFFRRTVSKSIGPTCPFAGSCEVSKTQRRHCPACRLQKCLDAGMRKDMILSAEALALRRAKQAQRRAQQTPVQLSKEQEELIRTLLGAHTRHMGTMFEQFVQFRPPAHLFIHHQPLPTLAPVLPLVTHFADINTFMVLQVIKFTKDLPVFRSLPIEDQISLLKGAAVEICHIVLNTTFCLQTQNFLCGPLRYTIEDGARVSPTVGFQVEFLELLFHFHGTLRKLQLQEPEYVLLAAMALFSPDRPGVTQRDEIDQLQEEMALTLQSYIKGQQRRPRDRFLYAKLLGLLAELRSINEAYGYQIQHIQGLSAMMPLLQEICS
Nucleoprotein (Lymphocytic choriomeningitis virus (strain Armstrong)), sequence (P09992 whole entry, looked up): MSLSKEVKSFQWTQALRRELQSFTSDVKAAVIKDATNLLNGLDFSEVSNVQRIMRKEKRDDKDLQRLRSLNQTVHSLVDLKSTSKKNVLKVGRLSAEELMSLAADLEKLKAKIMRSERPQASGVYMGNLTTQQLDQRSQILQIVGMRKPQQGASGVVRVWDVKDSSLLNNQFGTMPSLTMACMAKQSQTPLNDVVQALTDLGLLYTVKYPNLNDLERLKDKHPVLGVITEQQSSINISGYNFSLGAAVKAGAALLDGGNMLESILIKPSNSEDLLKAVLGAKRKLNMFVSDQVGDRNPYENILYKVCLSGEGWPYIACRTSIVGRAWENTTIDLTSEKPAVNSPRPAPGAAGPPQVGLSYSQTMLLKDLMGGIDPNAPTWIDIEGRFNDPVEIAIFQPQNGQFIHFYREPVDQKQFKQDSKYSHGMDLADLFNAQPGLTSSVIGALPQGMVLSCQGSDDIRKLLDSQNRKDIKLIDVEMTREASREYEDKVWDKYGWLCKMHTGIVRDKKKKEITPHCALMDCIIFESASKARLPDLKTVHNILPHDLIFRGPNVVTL

Turning to `NC(=O)c1ccc2nc(-c3ccc(Oc4ccc(Cl)cc4)cc3)[nH]c2c1`, the Potency in experiment [1] was 769 nM (active). In addition, the Potency entry in experiment [2] and in experiment [3] was “inactive” throughout.
`CCCCCCCCCCCC1=C(O)C(=O)C=C(O)C1=O`: in [1], the Potency is 4850 nM (active). Further, the Potency entry in experiment [4], in experiment [5] and in experiment [3] was “inactive” each time.
As to `CC1(C)OC(=O)C(OCC2CC2)=C1c1ccc(S(C)(=O)=O)cc1`, the result in [6] and in experiment [8] was inactive. For the same molecule, the Potency entry in experiment [7], in experiment [4] and in experiment [3] was “inactive” in each case.
Turning to `COc1ccccc1OCCNCC(O)CCOc1cccc2[nH]c3ccccc3c12` (centres undefined), the Potency entry in [9] and in experiment [3] was “inactive” in each case. Also, the Potency in experiment [10] was 10 µM (active).
In the case of `Cc1c(C)n(Cc2ccc(-c3ccccc3C(=O)O)cc2)c2ccc(C(=O)N[C@@H](C)c3ccc([N+](=O)[O-])cc3)cc12`, the Potency in experiment [2] was 4.85 µM (active). In addition, the Potency result in experiment [3] is “inactive”.
For `COC(=O)N(C)c1c(N)nc(-c2nn(Cc3ccccc3F)c3ncccc23)nc1N`, the Potency entry in [11], in [7], in experiment [4], in [5] and in experiment [3] was “inactive” throughout. Besides, the outcome in experiment [6] and in [8] was inactive.
As for `CCCSc1nc(N[C@@H]2C[C@H]2c2ccc(F)c(F)c2)c2nnn([C@@H]3C[C@H](OCCO)[C@@H](O)[C@H]3O)c2n1`, the result in [6] and in experiment [8] was inactive. For the same molecule, the Potency entry in experiment [7], in experiment [4] and in experiment [3] was “inactive” throughout.
With `CC(C)c1ccc2c(c1)CCC1[C@](C)(C(=O)O)CCC[C@]21C` (some centres undefined), in experiment [12], the molecule was classed as inactive. The Potency entry in experiment [3] was “inactive”.
Take `O=C(CCc1ccc(O)cc1)c1c(O)cc(O)cc1O`: the call in [13], in experiment [14] and in experiment [16] was inactive. For the same molecule, the Potency entry in experiment [15] was “inactive”.
Turning to `C=CC(C)(C)C12C=C(O)C(=O)N3/C(=C\c4cnc[nH]4)C(=O)NC31N(OC)c1ccccc12` (centres undefined), the Potency in experiment [17] was 7.96 µM (active). In experiment [18], the Potency entry was “inactive”.
`CC1=CC2/C=C(\C)CCC(O)C(O)C(O)CC(=O)C23C(=O)NC(CC(C)C)C3C1C` (centres undefined): the Potency result in [17] is “inactive”.
Take `C[C@@H](CN1CCC(n2c(=O)[nH]c3cc(Br)ccc32)CC1)NC(=O)[C@@H]1C[C@H]1c1ccccc1`: the Potency entry in [19] was “inactive”.
Turning to `O=C(NCCN1CCC2(CC1)C(=O)NCN2c1cccc(F)c1)c1ccc2ccccc2c1`, the Potency entry in [19] was “inactive”.
Consider `CC[C@@](C)(Nc1ccnc(-c2c[nH]c3ncccc23)n1)C(=O)NCC(F)(F)F`, for which the Potency result in [20] was “inactive”.
Take `CC(=O)C1=C(O)C=C2Oc3c(C(C)=O)c(O)c(C)c(O)c3[C@]2(C)C1=O`: the Potency result in [21] was “inactive”.
The same measure, in the same setting: under `CC(=O)O[C@@H]1C[C@@H](C)[C@](O)(CCC2=CC(=O)OC2)[C@@]2(C)CCCC(C)(C)C12` (some centres undefined) stands “inactive”.
Turning to `CN(C(=O)CN1C(=O)COc2cc(Cl)c(Cl)cc21)[C@@H](CN1CCCC1)c1ccc(-c2cccc(C(N)=O)c2)cc1`, in [18], the Potency result was “inactive”.
Turning to `FC(F)(F)c1ccc(N2CCNCC2)nc1Cl`, the Potency result in experiment [22] is “inactive”.
Take `CC(=O)O[C@H]1C[C@H](O[C@H]2[C@@H](O)C[C@H](O[C@H]3[C@@H](O)C[C@H](OC4CC[C@@]5(C)C(CC[C@@H]6[C@@H]5CC[C@]5(C)[C@@H](C7=CC(=O)OC7)[C@@H](O)C[C@]65O)C4)O[C@@H]3C)O[C@@H]2C)O[C@H](C)[C@H]1O[C@@H]1O[C@H](CO)[C@@H](O)[C@H](O)[C@H]1O` (some centres undefined): the max response in experiment [23] is 7.87%. For the same molecule, the Potency was 1.3 µM (active) in [17], 794 nM (active) in [24] and 708 nM (active) in experiment [25].
